# Experimental data taken from the supplement of paper PMC10849652.
# Targets with a hit are over-represented here; the source holds about 8,800 in all. About 0.5% of all pairs of compound and target were hits. A number with no mark means an inactive call.
# Key:
# Assay in all cases: log2 fold change, soluble protein after heating vs DMSO (PISA); higher = thermal stabilisation; K562 lysate, 10 uM; active = over 0.2 and 3.5 SD of the protein, either way, in both replicates (recomputed)
# alvocidib = compound: CN1CC[C@H](c2c(O)cc(O)c3c(=O)cc(-c4ccccc4Cl)oc23)[C@H](O)C1 [alvocidib]
# In short: (§1)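 Thermal stability, expressed as log-two fold change relative to solvent controls, is given from duplicates. Crude K562 extract in PBS pH 7.4 with 1 mM MgCl2, at 1 mg/mL protein, was treated with 10 μM compound for 30 min and heated in aliquots for 3 min across 48°C-58°C. After pooling, adjustment to 0.5% NP-40 at 4°C and centrifugation at 21,000xg for 90 min, supernatant protein was measured by TMTpro 16plex LC-MS/MS with channel sums equalised.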
# Tubastatin A = compound: CN1CCc2c(c3ccccc3n2Cc2ccc(C(=O)NO)cc2)C1 [Tubastatin A]
# In short: as §1
# [1] = compound: CNC(=O)C1=CC=CC=C1NC2=NC(=NC=C2Cl)NC3=C(C=C(C=C3)N4CCOCC4)OC
# In short: as §1
# defactinib = compound: CNC(=O)c1ccc(Nc2ncc(C(F)(F)F)c(NCc3nccnc3N(C)S(C)(=O)=O)n2)cc1 [defactinib]
# In short: as §1
# [2] = compound: CNc1nc(-c2ccc3c(N)n[nH]c3c2)cc(N2C[C@@H](C(=O)NC3CCCCC3)CC[C@H]2C)n1
# In short: as §1
# encorafenib = compound: COC(=O)N[C@@H](C)CNc1nccc(-c2cn(C(C)C)nc2-c2cc(Cl)cc(NS(C)(=O)=O)c2F)n1 [encorafenib]
# In short: as §1
# [3] = compound: COC(=O)[C@H](CCSC)NC(=O)C1=C(C=C(C=C1)NC[C@H](CS)N)C2=CC=CC=C2
# In short: as §1
# alisertib = compound: COc1cc(Nc2ncc3c(n2)-c2ccc(Cl)cc2C(c2c(F)cccc2OC)=NC3)ccc1C(=O)O [alisertib]
# In short: as §1
# [4] = compound: COc1cc2nc(-c3cc(F)ccc3O)nc(N[C@@H]3CNC[C@H]3C(C)(C)O)c2cc1OC
# In short: as §1
# gefitinib = compound: COc1cc2ncnc(Nc3ccc(F)c(Cl)c3)c2cc1OCCCN1CCOCC1 [gefitinib]
# In short: as §1
# lapatinib = compound: CS(=O)(=O)CCNCc1ccc(-c2ccc3ncnc(Nc4ccc(OCc5cccc(F)c5)c(Cl)c4)c3c2)o1 [lapatinib]
# In short: as §1
# pictilisib = compound: CS(=O)(=O)N1CCN(Cc2cc3nc(-c4cccc5[nH]ncc45)nc(N4CCOCC4)c3s2)CC1 [pictilisib]
# In short: as §1
# crizotinib = compound: C[C@@H](Oc1cc(-c2cnn(C3CCNCC3)c2)cnc1N)c1c(Cl)ccc(F)c1Cl [crizotinib]
# In short: as §1
# [5] = compound: C[C@H](C1=CC=C(C=C1)C(=O)NC2=C3C=CNC3=NC=C2)N
# In short: as §1
# duvelisib = compound: C[C@H](Nc1ncnc2nc[nH]c12)c1cc2cccc(Cl)c2c(=O)n1-c1ccccc1 [duvelisib]
# In short: as §1
# gandotinib = compound: Cc1cc(Nc2cc(CN3CCOCC3)c3nc(C)c(Cc4ccc(Cl)cc4F)n3n2)n[nH]1 [gandotinib]
# In short: as §1
# tozasertib = compound: Cc1cc(Nc2cc(N3CCN(C)CC3)nc(Sc3ccc(NC(=O)C4CC4)cc3)n2)n[nH]1 [tozasertib]
# In short: as §1
# doramapimod = compound: Cc1ccc(-n2nc(C(C)(C)C)cc2NC(=O)Nc2ccc(OCCN3CCOCC3)c3ccccc23)cc1 [doramapimod]
# In short: as §1
# bafetinib = compound: Cc1ccc(NC(=O)c2ccc(CN3CC[C@H](N(C)C)C3)c(C(F)(F)F)c2)cc1Nc1nccc(-c2cncnc2)n1 [bafetinib]
# In short: as §1
# [6] = compound: Cc1cccc(CC(=O)N2CCc3c2ccc(-c2cn(C)c4ncnc(N)c24)c3F)n1
# In short: as §1
# Sequence of UniProt O43427 (O43427 whole entry, looked up): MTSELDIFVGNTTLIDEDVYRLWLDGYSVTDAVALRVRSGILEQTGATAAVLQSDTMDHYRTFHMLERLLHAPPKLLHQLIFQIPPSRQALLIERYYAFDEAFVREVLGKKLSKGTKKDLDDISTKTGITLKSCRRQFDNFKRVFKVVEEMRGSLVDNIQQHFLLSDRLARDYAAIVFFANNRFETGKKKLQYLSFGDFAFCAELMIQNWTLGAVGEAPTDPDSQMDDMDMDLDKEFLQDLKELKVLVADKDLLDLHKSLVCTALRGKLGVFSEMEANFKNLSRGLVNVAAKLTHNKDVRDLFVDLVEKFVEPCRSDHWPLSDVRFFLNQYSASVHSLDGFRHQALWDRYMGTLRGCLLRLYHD
# Sequence of UniProt O95571 (O95571 whole entry, looked up): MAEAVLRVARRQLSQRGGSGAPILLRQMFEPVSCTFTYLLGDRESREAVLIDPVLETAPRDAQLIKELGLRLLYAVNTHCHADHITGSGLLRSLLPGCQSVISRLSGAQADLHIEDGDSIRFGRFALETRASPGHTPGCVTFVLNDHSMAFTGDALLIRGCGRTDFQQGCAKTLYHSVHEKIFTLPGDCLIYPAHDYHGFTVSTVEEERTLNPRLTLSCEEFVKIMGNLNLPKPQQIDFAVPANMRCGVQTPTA
# Sequence of UniProt Q8NFI3 (Q8NFI3 whole entry, looked up): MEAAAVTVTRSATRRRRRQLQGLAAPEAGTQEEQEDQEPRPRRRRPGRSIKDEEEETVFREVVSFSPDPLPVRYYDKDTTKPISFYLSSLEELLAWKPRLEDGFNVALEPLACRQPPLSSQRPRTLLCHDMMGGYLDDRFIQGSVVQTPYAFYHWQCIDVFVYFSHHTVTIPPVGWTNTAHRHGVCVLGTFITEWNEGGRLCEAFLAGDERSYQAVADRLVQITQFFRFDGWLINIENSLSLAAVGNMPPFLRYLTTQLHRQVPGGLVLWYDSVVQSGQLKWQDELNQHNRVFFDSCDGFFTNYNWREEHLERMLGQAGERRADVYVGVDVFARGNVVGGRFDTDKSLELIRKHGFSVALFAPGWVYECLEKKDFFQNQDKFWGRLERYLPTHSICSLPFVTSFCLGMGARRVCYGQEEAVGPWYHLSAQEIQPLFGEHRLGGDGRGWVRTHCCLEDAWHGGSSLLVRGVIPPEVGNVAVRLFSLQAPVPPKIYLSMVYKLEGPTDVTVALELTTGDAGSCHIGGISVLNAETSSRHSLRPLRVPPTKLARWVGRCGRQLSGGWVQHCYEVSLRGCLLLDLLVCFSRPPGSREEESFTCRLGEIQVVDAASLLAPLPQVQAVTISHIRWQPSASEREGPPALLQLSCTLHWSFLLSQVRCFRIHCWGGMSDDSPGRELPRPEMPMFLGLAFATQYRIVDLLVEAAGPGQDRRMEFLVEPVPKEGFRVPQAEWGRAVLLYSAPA
# Sequence of UniProt O95208 (O95208 whole entry, looked up): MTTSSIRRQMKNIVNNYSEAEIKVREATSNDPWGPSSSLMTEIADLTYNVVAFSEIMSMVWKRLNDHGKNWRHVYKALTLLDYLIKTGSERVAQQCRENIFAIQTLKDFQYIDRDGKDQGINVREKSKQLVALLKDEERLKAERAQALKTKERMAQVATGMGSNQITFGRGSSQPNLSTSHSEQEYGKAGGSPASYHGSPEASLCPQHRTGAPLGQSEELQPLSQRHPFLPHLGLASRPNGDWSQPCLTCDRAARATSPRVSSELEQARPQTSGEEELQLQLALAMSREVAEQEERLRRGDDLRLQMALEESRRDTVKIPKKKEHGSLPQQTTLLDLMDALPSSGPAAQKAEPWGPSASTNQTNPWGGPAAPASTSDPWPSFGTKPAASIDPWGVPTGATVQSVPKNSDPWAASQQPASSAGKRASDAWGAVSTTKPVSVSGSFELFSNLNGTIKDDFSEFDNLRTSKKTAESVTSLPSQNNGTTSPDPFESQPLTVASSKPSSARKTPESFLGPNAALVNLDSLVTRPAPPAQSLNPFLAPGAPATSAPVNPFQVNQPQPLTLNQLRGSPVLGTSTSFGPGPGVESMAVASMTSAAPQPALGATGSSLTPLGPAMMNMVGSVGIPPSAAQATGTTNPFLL
# Sequence of UniProt P57772 (P57772 whole entry, looked up): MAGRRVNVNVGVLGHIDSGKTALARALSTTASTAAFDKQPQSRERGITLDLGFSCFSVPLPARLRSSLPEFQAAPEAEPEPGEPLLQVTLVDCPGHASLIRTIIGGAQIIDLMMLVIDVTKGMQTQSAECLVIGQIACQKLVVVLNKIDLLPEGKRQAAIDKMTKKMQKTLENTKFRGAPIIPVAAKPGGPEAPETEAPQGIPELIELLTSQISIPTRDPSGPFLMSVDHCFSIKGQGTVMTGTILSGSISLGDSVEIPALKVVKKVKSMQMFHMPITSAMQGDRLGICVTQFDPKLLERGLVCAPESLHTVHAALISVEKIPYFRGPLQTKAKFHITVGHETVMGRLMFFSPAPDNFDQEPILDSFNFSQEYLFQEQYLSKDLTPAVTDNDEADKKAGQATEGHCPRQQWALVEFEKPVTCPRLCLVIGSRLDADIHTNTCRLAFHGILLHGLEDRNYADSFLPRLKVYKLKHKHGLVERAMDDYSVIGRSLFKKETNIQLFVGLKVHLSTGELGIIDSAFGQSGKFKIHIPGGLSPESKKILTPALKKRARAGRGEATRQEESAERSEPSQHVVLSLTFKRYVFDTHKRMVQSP
# Sequence of UniProt O14772 (O14772 whole entry, looked up): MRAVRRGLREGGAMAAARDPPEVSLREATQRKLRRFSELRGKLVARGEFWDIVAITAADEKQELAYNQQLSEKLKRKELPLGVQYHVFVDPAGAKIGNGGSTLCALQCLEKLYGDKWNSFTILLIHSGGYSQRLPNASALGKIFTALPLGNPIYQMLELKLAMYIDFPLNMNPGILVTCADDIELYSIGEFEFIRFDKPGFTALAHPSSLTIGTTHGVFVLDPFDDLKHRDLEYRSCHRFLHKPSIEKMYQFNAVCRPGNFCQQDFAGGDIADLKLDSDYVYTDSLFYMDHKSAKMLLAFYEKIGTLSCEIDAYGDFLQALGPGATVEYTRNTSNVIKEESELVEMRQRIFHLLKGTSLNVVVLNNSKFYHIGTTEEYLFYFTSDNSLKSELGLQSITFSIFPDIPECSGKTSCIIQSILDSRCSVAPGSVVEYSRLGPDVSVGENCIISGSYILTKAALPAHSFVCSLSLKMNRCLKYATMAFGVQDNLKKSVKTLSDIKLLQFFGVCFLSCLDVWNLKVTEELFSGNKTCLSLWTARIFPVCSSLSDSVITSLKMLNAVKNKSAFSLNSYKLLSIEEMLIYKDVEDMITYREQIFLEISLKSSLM
# Sequence of UniProt P11413 (P11413 whole entry, looked up): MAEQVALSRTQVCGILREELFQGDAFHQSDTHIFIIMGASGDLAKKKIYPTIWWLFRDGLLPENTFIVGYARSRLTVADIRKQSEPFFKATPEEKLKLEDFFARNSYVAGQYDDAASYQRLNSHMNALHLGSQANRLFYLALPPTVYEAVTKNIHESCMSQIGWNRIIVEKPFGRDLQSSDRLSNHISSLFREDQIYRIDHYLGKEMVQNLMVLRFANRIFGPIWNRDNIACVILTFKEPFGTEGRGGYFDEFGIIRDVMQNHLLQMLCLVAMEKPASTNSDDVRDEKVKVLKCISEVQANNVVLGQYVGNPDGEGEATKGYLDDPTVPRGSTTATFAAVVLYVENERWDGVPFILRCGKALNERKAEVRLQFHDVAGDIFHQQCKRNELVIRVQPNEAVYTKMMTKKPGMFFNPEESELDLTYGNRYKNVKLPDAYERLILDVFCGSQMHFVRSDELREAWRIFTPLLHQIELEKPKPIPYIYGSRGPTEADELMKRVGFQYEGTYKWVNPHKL
# Sequence of UniProt O00471 (O00471 whole entry, looked up): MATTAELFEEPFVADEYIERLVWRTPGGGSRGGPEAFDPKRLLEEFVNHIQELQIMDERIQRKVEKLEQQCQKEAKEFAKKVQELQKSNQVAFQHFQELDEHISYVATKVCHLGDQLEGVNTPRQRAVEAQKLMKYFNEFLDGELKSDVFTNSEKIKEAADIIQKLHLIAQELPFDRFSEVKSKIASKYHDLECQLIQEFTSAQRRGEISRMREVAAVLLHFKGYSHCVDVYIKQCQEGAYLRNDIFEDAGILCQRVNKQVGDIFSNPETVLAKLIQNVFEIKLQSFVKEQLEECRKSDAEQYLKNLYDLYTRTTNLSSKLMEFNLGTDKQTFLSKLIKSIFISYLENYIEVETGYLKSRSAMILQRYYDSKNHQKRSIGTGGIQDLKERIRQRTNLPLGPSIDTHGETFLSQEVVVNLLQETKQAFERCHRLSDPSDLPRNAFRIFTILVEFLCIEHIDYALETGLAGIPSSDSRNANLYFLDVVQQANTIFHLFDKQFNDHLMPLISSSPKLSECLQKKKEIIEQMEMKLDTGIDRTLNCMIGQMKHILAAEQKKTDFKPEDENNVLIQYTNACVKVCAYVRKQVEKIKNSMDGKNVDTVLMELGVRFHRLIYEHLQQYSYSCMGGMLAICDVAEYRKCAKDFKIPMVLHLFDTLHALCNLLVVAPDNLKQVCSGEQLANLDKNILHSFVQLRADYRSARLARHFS
# Sequence of UniProt Q9H4H8 (Q9H4H8 whole entry, looked up): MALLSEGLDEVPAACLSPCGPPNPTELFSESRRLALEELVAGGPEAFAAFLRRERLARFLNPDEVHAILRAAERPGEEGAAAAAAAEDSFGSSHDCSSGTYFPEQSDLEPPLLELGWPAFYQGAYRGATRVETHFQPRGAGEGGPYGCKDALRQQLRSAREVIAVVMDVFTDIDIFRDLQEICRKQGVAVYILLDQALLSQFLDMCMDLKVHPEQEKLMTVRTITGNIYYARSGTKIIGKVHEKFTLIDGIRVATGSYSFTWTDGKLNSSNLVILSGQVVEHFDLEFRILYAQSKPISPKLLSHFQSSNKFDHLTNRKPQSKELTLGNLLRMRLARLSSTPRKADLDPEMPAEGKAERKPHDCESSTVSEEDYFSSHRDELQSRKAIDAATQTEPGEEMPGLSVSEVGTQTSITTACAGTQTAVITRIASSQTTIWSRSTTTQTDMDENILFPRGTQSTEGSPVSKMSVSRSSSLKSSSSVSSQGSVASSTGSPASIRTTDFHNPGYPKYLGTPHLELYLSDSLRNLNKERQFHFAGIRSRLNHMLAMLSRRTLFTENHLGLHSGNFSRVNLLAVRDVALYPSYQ
Target,log2 fold change (alvocidib),log2 fold change (Tubastatin A),log2 fold change [1],log2 fold change (defactinib),log2 fold change [2],log2 fold change (encorafenib),log2 fold change [3],log2 fold change (alisertib),log2 fold change [4],log2 fold change (gefitinib),log2 fold change (lapatinib),log2 fold change (pictilisib),log2 fold change (crizotinib),log2 fold change [5],log2 fold change (duvelisib),log2 fold change (gandotinib),log2 fold change (tozasertib),log2 fold change (doramapimod),log2 fold change (bafetinib),log2 fold change [6]
EPB41 (UniProt P11171),0.044,-0.02,0.011,0.015,-0.067,0.01,-0.001,0.02,-0.036,0.007,-0.009,-0.015,-0.007,0.04,-0.016,-0.105,0.035,0.01,-0.013,-0.088
FARSA (UniProt Q9Y285),-0.003,-0.105,0.007,0.045,0.019,-0.02,0.098,0.01,0.017,-0.014,-0.028,0.012,-0.05,-0.003,0.056,0.039,-0.063,0,-0.075,-0.047
"EEF1A1, A0A087WVQ9",-0.005,-0.102,0.042,0.062,0.071,0.011,0.115,-0.073,0.026,-0.054,0.028,-0.038,-0.02,0.07,-0.021,0.017,-0.08,-0.069,0.068,-0.129
ENY2 (UniProt Q9NPA8),0.351 (active),-0.024,0.016,0.096,-0.084,0.004,-0.003,0.024,-0.019,-0.016,0.025,-0.024,0.031,0.726 (active),0.034,-0.386 (active),0.019,-0.021,-0.07,-0.529 (active)
ETHE1 (UniProt O95571),-0.076,0.035,-0.014,-0.008,-0.021,0.008,0.037,0.094,0.022,-0.14,0.049,-0.049,-0.022,-0.034,-0.011,0.016,-0.06,0.005,0.038,0.018
EEFSEC (UniProt P57772),-0.008,-0.157,0.019,0.036,-0.017,0.018,0.098,0.019,0,-0.012,-0.019,0.008,-0.042,-0.043,0.031,-0.023,0.024,0.022,-0.079,0.041
EXOC5 (UniProt O00471),0.004,-0.064,-0.011,0.007,-0.07,0.029,-0.102,0.029,-0.025,0.002,-0.012,0.017,-0.067,0.055,-0.027,-0.202,0.025,0.027,-0.033,0.003
EXOC2 (UniProt Q96KP1),0.025,-0.107,-0.012,0.046,-0.048,0.031,0.027,0,0.007,0.005,-0.016,-0.011,-0.099,0.017,-0.032,-0.185,0.001,0.042,-0.056,0.059
G6PD isoform 2 (UniProt P11413),0.029,-0.068,0.013,0.031,0.009,-0.025,0.145,0.021,-0.017,-0.023,0.018,-0.022,-0.03,0.094,-0.023,-0.063,-0.003,-0.015,0.037,-0.035
EPN2 (UniProt O95208),-0.079,-0.008,0.001,0.005,0.009,0.016,-0.051,0.002,0.03,-0.014,-0.007,-0.037,-0.009,-0.407 (active),0.055,0.165,-0.036,0.065,-0.027,0.093
ENGASE (UniProt Q8NFI3),-0.144,-0.02,0.043,-0.011,0.02,0.018,-0.056,0.025,-0.015,0.018,-0.02,0,0.011,-0.048,-0.025,0.116,0.051,0.033,0.003,0.148
FAM83D (UniProt Q9H4H8),-0.009,-0.044,0.005,-0.007,0.022,0.026,0.017,0.015,0.062,0.009,-0.01,-0.024,-0.026,-0.021,-0.002,-0.018,-0.038,0.009,-0.116,0.031
FPGT (UniProt O14772),0.031,-0.111,-0.011,0.008,-0.02,0.011,0.058,0.002,0.002,0.013,0.005,0.019,-0.077,0.319 (active),0.006,-0.085,0.012,0.054,-0.043,-0.012
FANCD2 isoform 1 (UniProt Q9BXW9),0,-0.082,-0.001,-0.044,0.147,-0.059,0.096,0.001,0.023,0.009,-0.092,-0.037,-0.221,-0.086,-0.032,0.132,-0.069,-0.023,-0.079,0.279 (active)
FIBP (UniProt O43427),0.03,0.003,0.05,0.1,-0.079,0.036,0.094,0.012,0.002,-0.005,-0.016,-0.074,-0.08,0.003,0.073,-0.031,0.05,-0.038,-0.025,0.094
GIGYF2 (UniProt Q6Y7W6),-0.028,-0.164,0.052,0.017,0.019,0.092,-0.063,0.028,0.013,0.005,0.013,0.057,0.024,0.03,-0.033,0.05,-0.006,-0.086,-0.043,-0.009
